Screen size: about 1,300 compounds; about 420 (32%) were called active. Inconclusive results (about 32%) are left out. The list shows a part of the results. Values without a mark were called inactive. Calls follow the shape of the dose curve; as a rule, active = well fitted inhibition curve with a large enough effect; inconclusive = small, poorly fitted or top-dose-only effect; inactive = no such curve, though single readings can be large or run the other way.
% is scaled to controls: 0 for no effect and ±100 for the full control effect; potency is read from the fitted curve at half-maximal effect.

The assay concerns the target C-terminal-binding protein 1 (Homo sapiens) (UniProt Q13363). Nature of the assay: qHTS for Inhibitors of the Phosphatase Activity of Eya2: Carboxyl-terminal binding protein (CtBP) Counterscreen for Cherry-picked Compounds. Also: nearly all actives have a fitted effect of over 65% in size. The note with it: purified protein-protein binding, AlphaScreen, 3 h; series mostly up to 46.1 µM; activity change, negative = inhibition: at the top concentration. The essentials:
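Cherry-picked compounds (final 2.5 nM–46 uM) were incubated 2 h at RT with 25 nM CtBP-6xHIS and 25 nM GST-E1A. Alpha beads (20 ug/mL) were then added for 1 h, light-protected; DMSO and E1A peptide inhibitor wells set the normalization.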
Consider `O=C(Cn1c(S(=O)(=O)Cc2ccccc2)nc2ccccc21)N1CCCCC1`, for which the “activity change, negative = inhibition” value was 1.42%.

As for `N#Cc1c2nc3ccccc3nc2n2cc(NC(=O)c3ccc(F)cc3)ccc12`, the Potency was 3.79 µM (active).

Consider `Cc1cc(C)nc(-n2nc(C)cc2NC(=O)c2cc3ccccc3oc2=O)n1`, for which the Potency is 4.78 µM (active).

Regarding `COc1ccc(NC(=O)CN(C)C(=O)c2cccc(-n3cccc3)c2)cc1`, the “activity change, negative = inhibition” value is -28.7%.

For `Cc1cc2oc(C(=O)N3CCN(Cc4ccccc4)CC3)c(C)c2cc1C`, the “activity change, negative = inhibition” value is -17.7%.

Turning to `COc1ccc(-c2nnc(NC(=O)c3ccc(S(=O)(=O)N(C)CC4CCCO4)cc3)o2)c(OC)c1` (configuration not stated), the Potency was 16.9 µM (active).

In the case of `COc1ccc(NC(=O)c2ccc(COc3ccccc3)o2)c(OC)c1`, the “activity change, negative = inhibition” value is 1.73%.

For the molecule `C/C=C/c1ccc(OCCSc2nc(C)cc(=O)[nH]2)c(OC)c1`, the Potency was 10.7 µM (active).

For `CCN(CC)S(=O)(=O)c1cc(OC)ccc1N=Nc1ccc(O)c2ncccc12`, the “activity change, negative = inhibition” value is -101%.

With `Cc1cccc(C)c1OCc1cc(C(=O)N2CCN(c3ccccc3)CC2C)no1` (configuration not stated), the “activity change, negative = inhibition” value was 1.7%.

In the case of `NC(=O)c1nn2c(C(F)(F)F)cc(-c3ccccc3)nc2c1Br`, the Potency was 10.7 µM (active).

With `Cn1nnnc1SCC(=O)Nc1ccc2c(c1)OCO2`, the “activity change, negative = inhibition” value is 7.08%.

`CC1Cc2ccccc2N1C(=O)C1CCCN1S(=O)(=O)c1ccc(Cl)cc1` (configuration not stated): the “activity change, negative = inhibition” value was 16%.

As for `COc1ccc2c(c1)C=C/C2=C\c1ccc(N(C)C)cc1`, the Potency is 6.75 µM (active).

`Cc1cc(C(=O)COC(=O)c2cccnc2Cl)c(C)n1-c1c(C)n(C)n(-c2ccccc2)c1=O`: the “activity change, negative = inhibition” value was -0.409%.

As for `N/C(=N\OC(=O)c1ccc2ccccc2c1)c1ccncc1`, the “activity change, negative = inhibition” value was -17.8%.

As to `O=c1c2ccccc2nnn1CSc1nnc(C2COc3ccccc3O2)n1-c1ccccc1` (configuration not stated), the “activity change, negative = inhibition” value was -10.6%.

Turning to `C[n+]1ccc(/C=C/c2cc[n+](C)c3ccccc23)c2ccccc21`, the Potency is 15.1 µM (active).

For the molecule `CC(=O)Nc1ccc(S(=O)(=O)NCc2ccc3[nH]c(C)cc3c2)cc1`, the “activity change, negative = inhibition” value is -27.3%.

For the molecule `COc1ccc(N(CC(=O)Nc2nc3ccc(C)cc3s2)S(=O)(=O)c2c(C)nn(C)c2C)cc1`, the “activity change, negative = inhibition” value was -8.97%.

`CC(Oc1ccc(F)cc1)C(=O)Nc1cc(S(=O)(=O)N2CCCCC2)ccc1N1CCN(C)CC1` (configuration not stated): the “activity change, negative = inhibition” value was -22.7%.

`CN(C)c1ccc(Sc2ccc3nc(N)nc(N)c3c2)cc1`: the Potency is 6.75 µM (active).

As to `COCc1cc(O)c(O)c(O)c1-c1c(COC)cc(O)c(O)c1O`, the “activity change, negative = inhibition” value is 37.1%.

As to `Cc1ccc(C(=O)N2CCN(c3ccc(NC(=S)NC(=O)c4cccs4)cc3)CC2)cc1`, the “activity change, negative = inhibition” value was -26.7%.

On to `Cc1ccc(-n2nnnc2C(=Cc2ccc(N(C)C)cc2)c2nnnn2-c2ccc(C)cc2)cc1`, for which the “activity change, negative = inhibition” value was 6.55%.

Regarding `CCN1CCN(c2ncnc3scc(-c4ccc(C)cc4)c23)CC1`, the “activity change, negative = inhibition” value is -13.6%.

For `Cc1cccc(Nc2nnc(SCC(=O)NCC3CCCO3)s2)c1` (configuration not stated), the Potency is 15.1 µM (active).

As to `CC(=O)Nc1ccc(S(=O)(=O)O)c2cc(S(=O)(=O)O)c(N=Nc3ccc(N=Nc4ccc(S(=O)(=O)O)cc4)c4ccc(S(=O)(=O)O)cc34)c(O)c12`, the Potency was 1.69 µM (active).

With `Cc1cccn2c(=O)c3cc(S(=O)(=O)c4ccc(F)cc4)c(=N)n(Cc4ccco4)c3nc12`, the “activity change, negative = inhibition” value was 2.11%.

As for `CCOc1cc(/C=C2/NC(=O)NC2=O)cc(Br)c1OCc1ccc(C(=O)O)cc1`, the “activity change, negative = inhibition” value was -28.6%.

Regarding `O=C(Oc1cccnc1)c1ccc([N+](=O)[O-])cc1Cl`, the “activity change, negative = inhibition” value was -23.8%.

Turning to `CCOc1ccccc1O[C@H](c1ccccc1)[C@H]1CNCCO1`, the “activity change, negative = inhibition” value was 6.74%.

On to `Cn1c(=O)c2[nH]c(COc3ccccc3)nc2n(C)c1=O`, for which the “activity change, negative = inhibition” value was -15.6%.

In the case of `O=c1cc(-c2ccccc2Cl)oc2c(NS(=O)(=O)c3ccccc3OC(F)(F)F)ccc(O)c12`, the “activity change, negative = inhibition” value was -22.3%.

Take `Nc1ccc(O)cc1`: the Potency was 12 µM (active).

In the case of `O=C(NC1=C(Nc2ccc(F)cc2)C(=O)c2ccccc2C1=O)c1ccc(Cl)cc1`, the “activity change, negative = inhibition” value was -23.9%.

As for `CS(=O)(=O)c1ccc(-c2nnc(NC(=O)C3=COCCO3)o2)cc1`, the “activity change, negative = inhibition” value was -24.7%.

`COc1cc2[nH]cc(C(=O)NCc3ccccc3)c(=O)c2cc1OC`: the Potency is 3.79 µM (active).

For the molecule `O=C1/C(=C\c2cccc([N+](=O)[O-])c2O)SC(=S)N1Cc1ccccc1`, the Potency is 8.49 µM (active).

Regarding `COc1ccccc1-c1noc2c1C(=O)N(Cc1cn(-c3ccc(Cl)cc3)nn1)CC2`, the “activity change, negative = inhibition” value is -9.35%.

For the molecule `Cc1cc(C(=O)COC(=O)c2ccc(O)cc2)c(C)n1CCc1ccc(F)cc1`, the “activity change, negative = inhibition” value was -11.6%.

Consider `CC(=O)Oc1cccc(C(=O)Nc2cccc(C(=O)Nc3ccccc3C(=O)O)c2)c1`, for which the Potency was 8.49 µM (active).

For `CNC(=O)c1cc2c(cn1)[nH]c1ccccc12`, the “activity change, negative = inhibition” value was -22%.

Regarding `Nc1ccc(N2CCCCC2)c2nonc12`, the Potency was 6.75 µM (active).

As for `CCC(=O)NC(=S)Nc1ccc(NC(=O)COc2ccc([N+](=O)[O-])cc2)cc1`, the “activity change, negative = inhibition” value is -0.724%.

For `COc1ccccc1C(CCNCc1ccc(N(C)C)cc1)c1ccc(OC(C)C)cc1` (configuration not stated), the Potency was 6.01 µM (active).

As for `Cc1cc(O)c(-c2cc(O)c(C)cc2O)cc1O`, the “activity change, negative = inhibition” value was -27.2%.

For the origin of these results see PubChem BioAssay AID720541 (National Center for Advancing Translational Sciences (NCATS), 2013).
